This note sets out measurements from PubChem BioAssay (NCI).

Assay [1] in a line: NCI Yeast Anticancer Drug Screen. Data for the rad50 strain (AID 155).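 Note: 0% = growth of vehicle-only cultures of the same strain.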 As to conditions: S. cerevisiae rad50 strain growth inhibition, stronger effect = higher value. The essentials: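 Cells are treated with compound, grown, and their growth is then scored against vehicle-only cultures of the same repair-deficient yeast strain.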
Assay [2] in a line: NCI Yeast Anticancer Drug Screen. Data for the mec2-1 strain (AID 157). As to conditions: S. cerevisiae mec2-1 strain, stronger effect = higher value. The essentials: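 Test agents were screened against the mec2-1 yeast strain, with defined DNA repair or cell cycle alteration. Growth was scored as inhibition against vehicle-only controls.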
Assay [3] can be described thus: NCI Yeast Anticancer Drug Screen. Data for the sgs1 mgt1 strain (AID 161).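 Note: 0% = growth of cultures given vehicle only.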 As to conditions: S. cerevisiae sgs1 mgt1 strain, stronger effect = higher value. Summed up: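 Mutant yeast exposed to compound; growth scored against vehicle-only wells.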
Assay [4] is described as follows: NCI Yeast Anticancer Drug Screen. Data for the cln2 rad14 strain (AID 165).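 Note: 0% = growth equal to vehicle treated cultures.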 As to conditions: S. cerevisiae cln2 rad14 strain, stronger effect = higher value. The essentials: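 Growth of compound-exposed yeast (cln2 rad14 genotype) measured and expressed as inhibition relative to vehicle.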
Assay [5] is described as follows: NCI Yeast Anticancer Drug Screen. Data for the bub3 strain (AID 167). As to conditions: S. cerevisiae bub3 mutant strain, stronger effect = higher value. Summed up: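 Part of a panel of yeast mutants defective in DNA damage repair or cell cycle regulation. Each strain is grown with compound, and inhibition is calculated relative to solvent-treated cultures.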
Assay [6] can be described thus: NCI Yeast Anticancer Drug Screen. Data for the mlh1 rad18 strain (AID 175). As to conditions: S. cerevisiae mlh1 rad18 strain growth inhibition, stronger effect = higher value. The essentials:
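In this whole-cell yeast screen, a strain with altered DNA damage repair is challenged with compound, and its growth is measured against matched vehicle-treated controls.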

Setting [7] is: at 5.0 µM (retest, dose inferred, filed as 0.5).
The mark [8] stands for this setting: at 50.0 µM (retest, dose inferred, filed as 5.0).

About 79,000 compounds went through this panel and 15% of them were active in at least one assay; those are over-represented in the sample as a whole. A number with no mark means an inactive call. Activity calls are given as the source filed them. Cut-off read from the data, not from the text of the source: active = growth inhibition above about 70%; inactive = the rest.

In the case of `COc1cc(N=Nc2ccccc2)cc(/C=N/NC(N)=S)c1O`, the growth inhibition was -2% in assay [1] (setting [7]); 46% in assay [1] (setting [8]); 73.8% (active) in assay [1] (at 50.0 µM); 3% in assay [2] (setting [7]); 59% in assay [2] (setting [8]); 67.2% in assay [2] (at 50.0 µM). The growth inhibition is 9% in assay [3] (setting [7]); 85% (active) in assay [3] (setting [8]); 88.8% (active) in assay [3] (at 50.0 µM); -9% in assay [4] (setting [7]); 37% in assay [4] (setting [8]); 78.8% (active) in assay [4] (at 50.0 µM). For the same compound, the growth inhibition in assay [5] (setting [7]) was 1%; in assay [5] (setting [8]), 61%; in assay [5] (at 50.0 µM) it was 58.3%; in assay [6] (setting [7]) it was 4%; in assay [6] (setting [8]) it was 73% (active); in assay [6] (at 50.0 µM) it was 90.8% (active).

As to `CCS(=O)(=O)c1ccc(NC(=O)OC2CC(C)CCC2C(C)C)cc1` (configuration not stated), the growth inhibition in assay [1] (setting [7]) was 14%; in assay [1] (setting [8]) it was 90% (active); in assay [1] (at 50.0 µM), 90.5% (active); in assay [2] (setting [7]) it was 18%; in assay [2] (setting [8]) it was 94% (active); in assay [2] (at 50.0 µM) it was 91.6% (active). For the same compound, the growth inhibition in assay [3] (setting [7]) was 15%; in assay [3] (setting [8]), 91% (active); in assay [3] (at 50.0 µM), 89.5% (active); in assay [4] (setting [7]), 12%; in assay [4] (setting [8]), 91% (active); in assay [4] (at 50.0 µM) it was 86.7% (active). Also, the growth inhibition was 11% in assay [5] (setting [7]); 94% (active) in assay [5] (setting [8]); 90.8% (active) in assay [5] (at 50.0 µM); 20% in assay [6] (setting [7]); 92% (active) in assay [6] (setting [8]); 92.1% (active) in assay [6] (at 50.0 µM).

`Oc1ccc(Br)cc1-c1nc2cc(Cl)c(Cl)cc2nc1-c1cc(Br)ccc1O`: the growth inhibition in assay [1] (setting [7]) is 48%; in assay [1] (setting [8]), 80% (active); in assay [1] (at 50.0 µM), 81.2% (active); in assay [2] (setting [7]), 46%; in assay [2] (setting [8]), 85% (active); in assay [2] (at 50.0 µM), 86.3% (active). Also, the growth inhibition in assay [3] (setting [7]) is 44%; in assay [3] (setting [8]), 88% (active); in assay [3] (at 50.0 µM) it was 88.6% (active); in assay [4] (setting [7]) it was 47%; in assay [4] (setting [8]), 91% (active); in assay [4] (at 50.0 µM), 86.1% (active). The growth inhibition in assay [5] (setting [7]) is 45%; in assay [5] (setting [8]), 86% (active); in assay [5] (at 50.0 µM), 81.7% (active); in assay [6] (setting [7]), 48%; in assay [6] (setting [8]), 90% (active); in assay [6] (at 50.0 µM), 80.7% (active).

With `CCCCCCCOC(=O)c1cc2cc(C(CC)C(CC)c3ccc(O)cc3)ccc2oc1=O` (configuration not stated), the growth inhibition was 23% in assay [1] (setting [7]); 47% in assay [1] (setting [8]); 83.1% (active) in assay [1] (at 50.0 µM); 37% in assay [2] (setting [7]); 23% in assay [2] (setting [8]); 91.3% (active) in assay [2] (at 50.0 µM). Further, the growth inhibition in assay [3] (setting [7]) was 47%; in assay [3] (setting [8]), 65%; in assay [3] (at 50.0 µM), 82% (active); in assay [4] (setting [7]), 30%; in assay [4] (setting [8]), 74% (active); in assay [4] (at 50.0 µM) it was 87.4% (active). In addition, the growth inhibition is 11% in assay [5] (setting [7]); 45% in assay [5] (setting [8]); 68.9% in assay [5] (at 50.0 µM); 41% in assay [6] (setting [7]); 57% in assay [6] (setting [8]); 88.9% (active) in assay [6] (at 50.0 µM).

On to `CCOCCOC(=O)c1cc([N+](=O)[O-])cc([N+](=O)[O-])c1`, for which the growth inhibition in assay [1] (setting [7]) was -4%; in assay [1] (setting [8]), 94% (active); in assay [1] (at 50.0 µM) it was 60.2%; in assay [2] (setting [7]), -5%; in assay [2] (setting [8]) it was 98% (active); in assay [2] (at 50.0 µM), 66.3%. Besides, the growth inhibition in assay [3] (setting [7]) was -3%; in assay [3] (setting [8]), 93% (active); in assay [3] (at 50.0 µM), 53.8%; in assay [4] (setting [7]) it was -3%; in assay [4] (setting [8]) it was 41%; in assay [4] (at 50.0 µM), -1.5%. In addition, the growth inhibition is -8% in assay [5] (setting [7]); 94% (active) in assay [5] (setting [8]); 91.7% (active) in assay [5] (at 50.0 µM); 2% in assay [6] (setting [7]); 98% (active) in assay [6] (setting [8]); 95.9% (active) in assay [6] (at 50.0 µM).

Consider `NNC(=O)C(=O)N/N=C(/CCC(=O)NCCc1ccccc1)CC(=O)c1ccccc1`, for which the growth inhibition was 1% in assay [1] (setting [7]); 3% in assay [1] (setting [8]); 28.5% in assay [1] (at 50.0 µM); 1% in assay [2] (setting [7]); 2% in assay [2] (setting [8]); 3.05% in assay [2] (at 50.0 µM). For the same compound, the growth inhibition in assay [3] (setting [7]) was -2%; in assay [3] (setting [8]), 4%; in assay [3] (at 50.0 µM), 9.1%; in assay [4] (setting [7]), -3%; in assay [4] (setting [8]), 1%; in assay [4] (at 50.0 µM) it was 6.15%. For the same compound, the growth inhibition in assay [5] (setting [7]) is 0%; in assay [5] (setting [8]), 0%; in assay [5] (at 50.0 µM), -3.3%; in assay [6] (setting [7]), -2%; in assay [6] (setting [8]), -3%; in assay [6] (at 50.0 µM) it was 22.6%.

`Cc1ccc(S(=O)(=O)N/N=C/c2cc(I)cc([N+](=O)[O-])c2O)cc1`: the growth inhibition was 17% in assay [1] (setting [7]); 91% (active) in assay [1] (setting [8]); 89.3% (active) in assay [1] (at 50.0 µM); 13% in assay [2] (setting [7]); 92% (active) in assay [2] (setting [8]); 95.8% (active) in assay [2] (at 50.0 µM). Besides, the growth inhibition in assay [3] (setting [7]) is 23%; in assay [3] (setting [8]), 93% (active); in assay [3] (at 50.0 µM), 97.7% (active); in assay [4] (setting [7]), 9%; in assay [4] (setting [8]), 94% (active); in assay [4] (at 50.0 µM), 91.3% (active). Further, the growth inhibition was 8% in assay [5] (setting [7]); 97% (active) in assay [5] (setting [8]); 88.8% (active) in assay [5] (at 50.0 µM); 21% in assay [6] (setting [7]); 94% (active) in assay [6] (setting [8]); 96.5% (active) in assay [6] (at 50.0 µM).

As to `CN(C)C1CCC2C3CC=C4CC(OC=O)CCC4(C)C3CCC21C` (configuration not stated), the growth inhibition is -1% in assay [1] (setting [7]); 48% in assay [1] (setting [8]); 71.2% (active) in assay [1] (at 50.0 µM); 2% in assay [2] (setting [7]); 42% in assay [2] (setting [8]); 17.3% in assay [2] (at 50.0 µM). Further, the growth inhibition is 2% in assay [3] (setting [7]); 60% in assay [3] (setting [8]); 65.5% in assay [3] (at 50.0 µM); 17% in assay [4] (setting [7]); 83% (active) in assay [4] (setting [8]); 76.4% (active) in assay [4] (at 50.0 µM). In addition, the growth inhibition in assay [5] (setting [7]) was 0%; in assay [5] (setting [8]), 86% (active); in assay [5] (at 50.0 µM), 48.8%; in assay [6] (setting [7]) it was -11%; in assay [6] (setting [8]), 52%; in assay [6] (at 50.0 µM) it was 45.7%.

Consider `[N-]=[N+]=NC1=C(C(=O)c2ccccc2)C(=O)c2cccc3cccc1c23`, for which the growth inhibition in assay [1] (setting [7]) was 13%; in assay [1] (setting [8]), 18%; in assay [1] (at 50.0 µM), 32.7%; in assay [2] (setting [7]), 6%; in assay [2] (setting [8]), 27%; in assay [2] (at 50.0 µM), 20.4%. Further, the growth inhibition in assay [3] (setting [7]) is 18%; in assay [3] (setting [8]), 30%; in assay [3] (at 50.0 µM) it was 37%; in assay [4] (setting [7]) it was 6%; in assay [4] (setting [8]) it was 17%; in assay [4] (at 50.0 µM) it was 35.2%. The growth inhibition in assay [5] (setting [7]) was 8%; in assay [5] (setting [8]), 40%; in assay [5] (at 50.0 µM) it was 25.4%; in assay [6] (setting [7]), 4%; in assay [6] (setting [8]), 29%; in assay [6] (at 50.0 µM), 70% (active).
